Laboratory results published in PubChem BioAssay.
The source made the active and inactive calls.

Assays:
[1] = small molecules captured by biotinylated probe aFSTL3 – biochemical, small-molecule microarray, fluorescence 635/667, stem cell growth factor project, primary screen (AID 1064); details: higher = more signal;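 note: measures binding of the biotinylated anti-FSTL3 antibody to printed compounds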
[2] = binders from COS7 lysate, DM2A8 probe, primary screen, torsin A project, cell lysate, small-molecule microarray, fluorescence 635/667 (AID 1065); details: higher = more signal, COS7 lysate expressing mutant human TOR1A
[3] = small molecules captured by biotinylated probe aFGF2 – biochemical, small-molecule microarray, fluorescence 635/667, stem cell growth factor project, primary screen (AID 1067); details: higher = more signal;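 note: measures binding of biotinylated aFGF2 protein to printed compounds on slides; z-score merges feature fluorescence and signal-to-noise across triplicate slides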
[4] = small molecules captured by biotinylated probe aFGF10 – biochemical, small-molecule microarray, fluorescence 635/667, stem cell growth factor project, primary screen (AID 1071); details: higher = more signal;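 note: score merges 667 nm spot intensity and signal to noise from triplicate slides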
[5] = target: Neurogenic locus notch homolog protein 2 (Homo sapiens) (UniProt Q04721); experiment: small molecules binding Notch2 protein – biochemical, small-molecule microarray, 635 nm fluorescence, stem cell growth factors, primary screen (AID 1073); details: higher = more signal
[6] = target: Pro-neuregulin-1, membrane-bound isoform (Homo sapiens) (UniProt Q02297); experiment: small molecules binding neuregulin-1 protein – biochemical, small-molecule microarray, fluorescence 635/667, psychiatric disease protein project, primary screen (AID 1075); details: NRG1 binding, 635 nm fluorescence, higher = more signal;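 note: score combines 667 nm spot fluorescence with signal to noise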
[7] = system: Neuregulin-1 EGF-like domain; experiment: small molecules binding NRG1 EGF domain – biochemical, small-molecule microarray, 635 nm fluorescence, primary screen (AID 1081); details: higher = more signal;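 note: binding of the protein to compounds printed on small-molecule microarray slides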
[8] = FRG1 expression reporter modulators in myotubes – cell-based, C2C12 myotubes, firefly/Renilla luciferase, luminescence, FRG1 inhibition for FSHD, primary screen (AID 1084); details: FRG1 promoter luciferase, higher = more signal, called active from +8 up or from −8 down
[9] = small molecules captured by biotinylated probe aFST – biochemical, small-molecule microarray, fluorescence 635/667, stem cell growth factor project, primary screen (AID 1086); details: higher = more signal;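 note: score merges 667 nm fluorescence with signal-to-noise of each printed compound spot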
[10] = binders of probe aHhip on microarray, primary screen, stem cell growth factor project, biochemical, small-molecule microarray, fluorescence 635/667 (AID 1087); details: higher = more signal;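 note: score merges spot fluorescence at 667nm with spot signal to noise ratio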
[11] = system: PRMT1 (protein arginine N-methyltransferase 1); experiment: small molecules binding arginine methyltransferase PRMT1 – biochemical, small-molecule microarray, 635 nm fluorescence, primary screen (AID 1088); details: higher = more signal;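 note: binding of Prmt1 protein to compounds spotted on small-molecule microarray slides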
[12] = growth effects on S. cerevisiae YJM789 – YJM789 clinical isolate, OD600, 24 h, basal, primary screen (AID 1089); details: higher = more signal, called active from +8 up or from −8 down;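 note: growth of clinical yeast isolate S. cerevisiae YJM 789 seeded 1000 cells per well; test concentration not given here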
[13] = S. pombe growth modifiers, basal conditions – strain 972, OD600, 24 h, no modulator, primary screen (AID 1090);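 note: basal condition with compound alone and no growth modifier present; test concentration not given here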; details: S. pombe 972 growth, higher = more signal, called active from +8 up or from −8 down
[14] = budding yeast growth modifiers under rapamycin – strain BY4716, OD600, 96 h, primary screen (AID 1091); note: test concentration not given here; details: S. cerevisiae BY4716 + rapamycin, higher = more signal, called active from +8 up or from −8 down
[15] = target: Torsin-1A-interacting protein 2 (Homo sapiens) (UniProt Q8NFQ8); experiment: small molecules binding lysate-expressed LULL1 – cell lysate, human LULL1 lysate, 635/667 nm fluorescence, primary screen (AID 1092); details: small-molecule microarray, hLULL1 lysate binding, 635 nm fluorescence; higher = more signal;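 note: probe is lysate of COS7 cells overexpressing human LULL1; score merges per-feature 667 nm fluorescence with signal-to-noise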
[16] = optical density change of DRC41 E. coli – strain DRC41, OD650, 24 h, E. coli filamentation project, primary screen (AID 1093);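 note: MC1000 strain lacking acrAB efflux and sulA so SOS filamentation is blocked; test concentration not given here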; details: E. coli DRC41 growth, higher = more signal, called active from +8 up or from −8 down
[17] = probe aLefty2 binding to arrayed compounds – biochemical, biotinylated probe, 635/667 nm fluorescence, primary screen (AID 1094); details: small-molecule microarray, higher = more signal;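 note: score merges spot fluorescence near 667 nm with spot signal-to-noise ratio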
[18] = system: Noggin (protein binding on small-molecule microarray); experiment: small molecules binding Noggin protein – biochemical, 635/667 nm fluorescence, primary screen (AID 1095); details: 635 nm fluorescence, higher = more signal;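 note: score merges 667 nm feature fluorescence with signal to noise over triplicate slides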
[19] = target: Neurogenic locus notch homolog protein 3 (Homo sapiens) (UniProt Q9UM47); experiment: small molecules binding NOTCH3 protein – biochemical, 635/667 nm fluorescence, primary screen (AID 1096); details: small-molecule microarray, 635 nm fluorescence, higher = more signal
[20] = probe aEGFR binding to arrayed compounds – biochemical, biotinylated probe, 635/667 nm fluorescence, primary screen (AID 1097); details: small-molecule microarray, higher = more signal;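 note: probe is a biotinylated anti-EGFR antibody binding compounds printed on slides; score combines fluorescence near 667 nm and signal to noise of each spot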

Sequence of Neurogenic locus notch homolog protein 3 (Homo sapiens) (Q9UM47 whole entry, looked up): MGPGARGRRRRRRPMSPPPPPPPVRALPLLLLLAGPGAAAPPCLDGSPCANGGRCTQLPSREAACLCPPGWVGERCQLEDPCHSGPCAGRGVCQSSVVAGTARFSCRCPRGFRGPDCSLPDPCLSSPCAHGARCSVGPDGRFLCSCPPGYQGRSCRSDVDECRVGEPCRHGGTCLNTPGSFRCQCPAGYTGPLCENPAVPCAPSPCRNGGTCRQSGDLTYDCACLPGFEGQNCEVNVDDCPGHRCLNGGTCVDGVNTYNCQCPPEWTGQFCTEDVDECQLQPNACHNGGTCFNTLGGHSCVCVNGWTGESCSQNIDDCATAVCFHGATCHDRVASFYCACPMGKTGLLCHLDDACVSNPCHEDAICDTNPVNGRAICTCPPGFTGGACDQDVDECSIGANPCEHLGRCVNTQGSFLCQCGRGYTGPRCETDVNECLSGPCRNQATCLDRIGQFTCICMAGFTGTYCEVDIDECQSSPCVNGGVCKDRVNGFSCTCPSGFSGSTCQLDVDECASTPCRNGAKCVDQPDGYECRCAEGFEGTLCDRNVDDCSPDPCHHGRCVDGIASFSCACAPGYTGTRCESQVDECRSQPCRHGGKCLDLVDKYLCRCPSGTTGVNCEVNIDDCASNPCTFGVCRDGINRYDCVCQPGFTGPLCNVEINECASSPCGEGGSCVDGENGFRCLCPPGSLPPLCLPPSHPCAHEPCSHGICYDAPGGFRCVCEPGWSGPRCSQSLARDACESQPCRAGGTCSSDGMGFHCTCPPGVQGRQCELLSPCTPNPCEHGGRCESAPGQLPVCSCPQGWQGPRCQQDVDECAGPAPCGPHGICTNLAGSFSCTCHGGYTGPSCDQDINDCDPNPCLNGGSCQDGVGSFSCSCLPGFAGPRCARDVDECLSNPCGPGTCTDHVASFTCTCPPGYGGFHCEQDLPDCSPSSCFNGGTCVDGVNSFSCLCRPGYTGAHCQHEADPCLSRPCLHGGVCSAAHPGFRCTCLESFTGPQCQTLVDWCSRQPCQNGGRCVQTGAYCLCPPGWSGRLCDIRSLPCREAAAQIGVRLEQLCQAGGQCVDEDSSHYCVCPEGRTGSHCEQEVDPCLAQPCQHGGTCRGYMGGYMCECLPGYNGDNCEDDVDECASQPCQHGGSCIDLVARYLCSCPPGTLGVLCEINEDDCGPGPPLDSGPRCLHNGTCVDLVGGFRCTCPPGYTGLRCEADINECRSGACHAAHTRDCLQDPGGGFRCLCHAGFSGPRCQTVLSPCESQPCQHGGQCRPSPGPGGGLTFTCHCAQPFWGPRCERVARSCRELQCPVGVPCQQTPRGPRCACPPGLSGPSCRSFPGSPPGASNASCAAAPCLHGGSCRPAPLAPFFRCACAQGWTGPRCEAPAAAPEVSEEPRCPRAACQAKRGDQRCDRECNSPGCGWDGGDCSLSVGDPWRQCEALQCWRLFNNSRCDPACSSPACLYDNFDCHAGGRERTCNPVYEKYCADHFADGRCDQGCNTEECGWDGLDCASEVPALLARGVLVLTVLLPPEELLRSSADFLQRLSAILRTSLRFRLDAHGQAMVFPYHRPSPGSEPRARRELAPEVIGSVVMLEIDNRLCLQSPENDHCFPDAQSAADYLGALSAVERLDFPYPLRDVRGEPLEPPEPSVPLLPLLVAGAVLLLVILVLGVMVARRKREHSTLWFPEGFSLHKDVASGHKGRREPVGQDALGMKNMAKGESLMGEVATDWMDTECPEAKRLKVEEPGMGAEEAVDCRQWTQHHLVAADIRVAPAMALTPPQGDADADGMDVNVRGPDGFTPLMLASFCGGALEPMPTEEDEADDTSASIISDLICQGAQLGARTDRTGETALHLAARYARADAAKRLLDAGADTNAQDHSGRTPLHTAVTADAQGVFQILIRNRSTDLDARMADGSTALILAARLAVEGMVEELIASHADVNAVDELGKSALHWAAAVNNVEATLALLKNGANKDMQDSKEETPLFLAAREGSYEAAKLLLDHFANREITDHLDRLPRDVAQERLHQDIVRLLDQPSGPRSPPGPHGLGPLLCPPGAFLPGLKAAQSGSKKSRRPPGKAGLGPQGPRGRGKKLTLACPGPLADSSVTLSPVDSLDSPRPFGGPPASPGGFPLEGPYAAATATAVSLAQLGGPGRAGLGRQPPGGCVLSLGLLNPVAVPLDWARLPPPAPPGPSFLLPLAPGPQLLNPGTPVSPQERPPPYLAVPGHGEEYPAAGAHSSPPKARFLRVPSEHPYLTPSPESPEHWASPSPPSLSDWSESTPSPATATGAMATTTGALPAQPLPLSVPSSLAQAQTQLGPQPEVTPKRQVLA
Sequence of Pro-neuregulin-1, membrane-bound isoform (Homo sapiens) (Q02297 whole entry, looked up, the tested form may be a part, canonical isoform): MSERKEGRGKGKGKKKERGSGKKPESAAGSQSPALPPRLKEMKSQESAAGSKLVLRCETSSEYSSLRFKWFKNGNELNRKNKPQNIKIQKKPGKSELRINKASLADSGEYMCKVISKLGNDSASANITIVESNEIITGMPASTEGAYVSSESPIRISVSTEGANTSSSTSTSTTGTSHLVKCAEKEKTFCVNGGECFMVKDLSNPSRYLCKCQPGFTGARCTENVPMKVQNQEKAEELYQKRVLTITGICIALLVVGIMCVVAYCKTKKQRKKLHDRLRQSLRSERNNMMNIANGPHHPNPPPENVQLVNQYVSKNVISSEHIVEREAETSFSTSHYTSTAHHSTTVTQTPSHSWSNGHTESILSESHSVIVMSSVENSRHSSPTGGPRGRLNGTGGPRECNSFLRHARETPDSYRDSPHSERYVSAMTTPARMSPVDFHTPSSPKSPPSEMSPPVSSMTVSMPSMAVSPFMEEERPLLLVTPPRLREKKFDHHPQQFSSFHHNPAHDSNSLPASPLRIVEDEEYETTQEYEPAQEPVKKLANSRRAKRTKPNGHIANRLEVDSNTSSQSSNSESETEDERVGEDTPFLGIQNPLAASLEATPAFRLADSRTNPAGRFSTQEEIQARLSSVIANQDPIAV
Sequence of Torsin-1A-interacting protein 2 (Homo sapiens) (Q8NFQ8 whole entry, looked up): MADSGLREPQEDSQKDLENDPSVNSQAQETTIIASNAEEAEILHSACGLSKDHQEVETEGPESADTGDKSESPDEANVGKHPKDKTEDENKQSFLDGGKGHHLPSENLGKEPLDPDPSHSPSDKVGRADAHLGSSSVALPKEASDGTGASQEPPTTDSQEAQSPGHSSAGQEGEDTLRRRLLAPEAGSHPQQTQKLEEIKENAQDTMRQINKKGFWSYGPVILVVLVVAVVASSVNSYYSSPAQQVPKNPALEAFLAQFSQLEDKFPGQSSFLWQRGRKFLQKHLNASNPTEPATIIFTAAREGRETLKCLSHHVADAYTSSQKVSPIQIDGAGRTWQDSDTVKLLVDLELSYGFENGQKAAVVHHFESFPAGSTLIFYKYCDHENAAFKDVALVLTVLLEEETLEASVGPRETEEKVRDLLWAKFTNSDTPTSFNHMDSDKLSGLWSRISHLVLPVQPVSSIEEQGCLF

Compound	composite z-score [1]	composite z-score [2]	composite z-score [3]	composite z-score [4]	composite z-score [5]	composite z-score [6]	composite z-score [7]	z-score [8]	composite z-score [9]	composite z-score [10]	composite z-score [11]	z-score [12]	z-score [13]	z-score [14]	composite z-score [15]	z-score [16]	composite z-score [17]	composite z-score [18]	composite z-score [19]	composite z-score [20]
Cc1ccc(S[C@]2(C(=O)NCC(C)C)CC(=O)N(Cc3ccccc3Cl)[C@@H]2c2ccc(CO)cc2I)cc1	0.699	1.65	-0.0818	0.452	-1.11	1.54	1.36	-1.45 (inactive)	-0.414	-0.0645	0.939	-1.38 (inactive)	-1.87 (inactive)	0.0522 (inactive)	1.8	-0.712 (inactive)	0.225	-1.08	-0.309	-0.304
Cc1c(NC(=O)/C(C#N)=C/C=C/c2ccccc2[N+](=O)[O-])c(=O)n(-c2ccccc2)n1C	-0.0331	0.563	0.0415	0.0448	1.03	1.1	1.13	-0.844 (inactive)	0.334	0.0352	0.454	0.218 (inactive)	-0.322 (inactive)	0.477 (inactive)	1.85	1.02 (inactive)	-0.0124	0.148	0.945	-0.0043
CC(C)(C)OC(=O)CC[C@]1(C(=O)O)N=C(c2ccc(OCCCO)cc2)O[C@H]1c1ccccc1	-0.161	-0.0254	-0.0345	0.19	0.831	0.467	1.11	1.9 (inactive)	0.292	1.28	-0.147	-0.627 (inactive)	-0.573 (inactive)	-1.97 (inactive)	2.2	0.461 (inactive)	-0.0226	-0.0257	0.154	-0.0485
[N-]=[N+]=NCc1ccccc1C[C@@]1(C(N)=O)N=C(c2ccc(OCCCO)cc2)O[C@@H]1c1ccccc1CN=[N+]=[N-]	0.517	-0.186	-0.0469	0.972	1.53	1.01	1.19	1.56 (inactive)	0.544	-0.0645	1.22	0.656 (inactive)	-0.0127 (inactive)	0.0339 (inactive)	2.94	0.585 (inactive)	0.123	-0.0392	0.808	0.263
CC(C)N1CC=CC23O[C@@H]4C=CCCOC(=O)C4[C@H]2C(=O)N(CCO)[C@@H]3C1=O (stereo not given in full)	0.108	2.11	-0.177	-0.351	-0.537	-0.637	0.606	-0.286 (inactive)	-0.398	-0.0939	0.291	-0.631 (inactive)	-0.349 (inactive)	-1.2 (inactive)	-0.805	2.99 (inactive)	-0.145	-0.736	-0.362	-0.203
COc1ccccc1CN1C(=O)c2ccccc2[C@](Cc2ccccc2I)(C(=O)NC(C)C)[C@@H]1c1ccc(CO)cc1	-0.515	0.49	-0.0296	0.732	1.43	1.7	1.15	-2.79 (inactive)	0.614	0.0373	1.53	0.188 (inactive)	0.0889 (inactive)	0.152 (inactive)	2.05	-1.01 (inactive)	-0.158	1.22	1.06	0.0583
CC1CC/C=C\[C@H]2OC34C=CCN(C(C)C)C(=O)[C@H]3N(CCCCCO)C(=O)[C@@H]4C2C(=O)O1 (stereo not given in full)	0.4	-1.06	-0.0996	-0.47	-0.704	-0.187	0.0093	0.371 (inactive)	-0.386	-0.191	-0.897	-0.104 (inactive)	-0.931 (inactive)	-0.958 (inactive)	-0.573	0.827 (inactive)	-0.139	-1.43	-0.208	-0.281
CN1C2C=C(CCCO)C(C3C(=O)N(C(N)=O)C(=O)C32)C1c1cccs1 (stereo not given)	-0.153	0.104	-0.116	-1.63	0.127	-0.317	0.165	-0.194 (inactive)	0.0118	0.303	0.613	1.06 (inactive)	1.1 (inactive)	0.689 (inactive)	0.502	0.155 (inactive)	0.89	-0.23	-0.658	0.976
COCCCNC(=O)[C@]1(CCC(=O)OC(C)(C)C)N=C(c2ccc(OCCCO)cc2)O[C@@H]1c1ccccc1	1.19	0.389	0.0629	0.578	0.819	1.96	1.28	0.977 (inactive)	0.888	0.591	1.22	0.12 (inactive)	1.06 (inactive)	-0.302 (inactive)	3.65	0.447 (inactive)	0.629	-0.275	0.226	0.475
COCCOC(=O)N1C(=O)[C@@]2(c3cc(C#Cc4ccc(OC)cc4)ccc31)[C@H](C(=O)N1CCCCCCC1)[C@H]1C(=O)O[C@H](c3ccccc3)[C@H](c3ccccc3)N1[C@@H]2c1ccc(O)cc1	2.75	0.294	0.125	0.479	0.565	0.114	1.13	1.09 (inactive)	2.06	0.615	1.47	-0.194 (inactive)	0.318 (inactive)	2.3 (inactive)	1.79	0.551 (inactive)	0.834	0.674	0.709	0.0577
